According to the supplement of paper PMC10849652:
Targets with a hit are over-represented here; the source holds about 7,900 in all. About 0.6% of all pairs of compound and target were hits.

Columns and labels:
Experiment in all cases: log2 fold change, soluble protein after heating vs DMSO (PISA); higher = thermal stabilisation; K562 cells, 10 uM, 30 min; active = over 0.2 and 3.5 SD of the protein, either way, in both replicates (recomputed)
IRAK-1-4 Inhibitor I = compound: C1COCCN1CCN2C3=CC=CC=C3N=C2NC(=O)C4=CC(=CC=C4)[N+](=O)[O-] [IRAK-1-4 Inhibitor I]
How it was run: (§1)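 Soluble protein was quantified by TMTpro 16plex LC-MS/MS after channel sums were equalised. It was obtained as the supernatant after 21,000xg for 90 min from pooled aliquots of K562 cells (2×10^6 cells/mL, 10 μM compound, 30 min) heated for 3 min across 48°C-58°C and extracted in PBS with 0.5% NP-40 at 4°C. Thermal stability values are relative to control samples and come from duplicates. They are given as log2 fold changes.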

ibrutinib = compound: C=CC(=O)N1CCC[C@@H](n2nc(-c3ccc(Oc4ccccc4)cc3)c3c(N)ncnc32)C1 [ibrutinib]
How it was run: as §1

[1] = compound: CC(=O)c1cnc2ccc(-c3cc(Cl)c(O)c(Cl)c3)nc2c1N[C@H]1CC[C@H](CN(C)C)CC1
How it was run: as §1

ralimetinib = compound: CC(C)(C)Cn1c(N)nc2ccc(-c3[nH]c(C(C)(C)C)nc3-c3ccc(F)cc3)nc21 [ralimetinib]
How it was run: as §1

[2] = compound: CC(C)(O)CC(=O)NCCn1ccc2ncnc(Nc3ccc(Oc4cccc(C(F)(F)F)c4)c(Cl)c3)c21
How it was run: as §1

[3] = compound: CC(C)C1=C2N=C(C=C(N2N=C1)NCC3=CC=CC=C3)NCCCCCCN
How it was run: as §1

[4] = compound: CC(C)C[C@@H](C=O)NC(=O)[C@H](CC(C)C)NC(=O)[C@H](CC(C)C)NC(=O)OCc1ccccc1
How it was run: as §1

pinometostat = compound: CC(C)N(C[C@H]1O[C@@H](n2cnc3c(N)ncnc32)[C@H](O)[C@@H]1O)[C@H]1C[C@@H](CCc2nc3cc(C(C)(C)C)ccc3[nH]2)C1 [pinometostat]
How it was run: as §1

[5] = compound: CC1=C(C(CC(=O)N1)C2=CC=C(C=C2)C(F)(F)F)C(=O)NC3=C(C=C4C(=C3)C=NN4)F
How it was run: as §1

[6] = compound: CC1=C(C2=C(C=C1)C(=O)C3=CC=CC=C3N2CCCN)C
How it was run: as §1

[7] = compound: CC1=C(C=C(C=C1)NC(=O)C2=CC(=CC=C2)C(C)(C)C#N)NC3=CC4=C(C=C3)N=CN(C4=O)C
How it was run: as §1

[8] = compound: CC1=C(C=C(C=C1)NC(=O)C2=CC(=CC=C2)N(C)C)NC(=O)C3=CC=C(C=C3)O
How it was run: as §1

[9] = compound: CC1=CC=C(C=C1)SC2=C3C=C(SC3=CN=C2)C(=O)N
How it was run: as §1

[10] = compound: CC1=NC(=CC=C1)C2=C(N=C(N2)C(C)(C)C)C3=CC4=NC=CN=C4C=C3
How it was run: as §1

Nexturastat A = compound: CCCCN(Cc1ccc(C(=O)NO)cc1)C(=O)Nc1ccccc1 [Nexturastat A]
How it was run: as §1

vemurafenib = compound: CCCS(=O)(=O)Nc1ccc(F)c(C(=O)c2c[nH]c3ncc(-c4ccc(Cl)cc4)cc23)c1F [vemurafenib]
How it was run: as §1

[11] = compound: CCCS(=O)(=O)Nc1ccc(F)c(C(=O)c2c[nH]c3ncc(Cl)cc23)c1F
How it was run: as §1

[12] = compound: CCCc1cc(C)[nH]c(=O)c1CNC(=O)c1cc(-c2ccnc(N3CCN(C)CC3)c2)cc2c1cnn2C(C)C
How it was run: as §1

givinostat = compound: CCN(CC)Cc1ccc2cc(COC(=O)Nc3ccc(C(=O)NO)cc3)ccc2c1 [givinostat]
How it was run: as §1

barasertib = compound: CCN(CCCOc1ccc2c(Nc3cc(CC(=O)Nc4cccc(F)c4)[nH]n3)ncnc2c1)CCOP(=O)(O)O [barasertib]
How it was run: as §1

Measured: log2 fold change

STAT3 (UniProt P40763)
Chain of UniProt P40763 (P40763 whole entry, looked up): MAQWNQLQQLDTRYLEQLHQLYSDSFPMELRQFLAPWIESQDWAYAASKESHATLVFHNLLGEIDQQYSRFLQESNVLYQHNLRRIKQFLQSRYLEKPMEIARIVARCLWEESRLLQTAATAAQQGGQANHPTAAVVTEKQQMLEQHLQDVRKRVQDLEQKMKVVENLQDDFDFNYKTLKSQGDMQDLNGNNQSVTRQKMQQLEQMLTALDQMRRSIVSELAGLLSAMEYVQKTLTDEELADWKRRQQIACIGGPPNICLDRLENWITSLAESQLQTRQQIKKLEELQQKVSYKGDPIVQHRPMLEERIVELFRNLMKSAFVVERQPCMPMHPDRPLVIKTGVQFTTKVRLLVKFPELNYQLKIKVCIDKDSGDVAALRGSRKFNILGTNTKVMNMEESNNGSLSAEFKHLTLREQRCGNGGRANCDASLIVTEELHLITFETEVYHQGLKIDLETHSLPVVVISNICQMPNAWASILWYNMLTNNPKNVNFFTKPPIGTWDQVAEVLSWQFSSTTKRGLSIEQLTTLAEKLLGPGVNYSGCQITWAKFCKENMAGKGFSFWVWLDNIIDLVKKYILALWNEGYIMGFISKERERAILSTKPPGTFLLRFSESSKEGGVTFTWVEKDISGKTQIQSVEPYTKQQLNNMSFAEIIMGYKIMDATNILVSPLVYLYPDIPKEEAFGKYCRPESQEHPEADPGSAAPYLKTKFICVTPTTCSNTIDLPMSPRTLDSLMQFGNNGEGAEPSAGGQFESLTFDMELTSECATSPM
inactive: IRAK-1-4 Inhibitor I -0.038 | ibrutinib -0.044 | [1] 0.009 | ralimetinib -0.001 | [2] -0.08 | [4] 0.024 | pinometostat 0 | [5] -0.05 | [6] -0.057 | [7] 0.012 | [8] 0.001 | [9] -0.009 | [10] -0.008 | Nexturastat A 0.005 | vemurafenib 0.101 | [11] 0.102 | [12] 0.017 | givinostat 0.089 | barasertib 0.064
active: [3] -0.261

STRN (UniProt O43815)
inactive: IRAK-1-4 Inhibitor I 0.029 | ibrutinib 0.073 | [1] -0.046 | ralimetinib 0.13 | [2] -0.023 | [3] 0.03 | [4] -0.066 | pinometostat -0.002 | [5] -0.037 | [6] 0 | [7] -0.019 | [8] -0.046 | [9] 0.019 | [10] -0.024 | Nexturastat A 0.001 | vemurafenib 0.073 | [11] 0.035 | [12] -0.038 | givinostat 0.002 | barasertib 0.045

TIMM13 (UniProt Q9Y5L4)
Chain of UniProt Q9Y5L4 (Q9Y5L4 whole entry, looked up): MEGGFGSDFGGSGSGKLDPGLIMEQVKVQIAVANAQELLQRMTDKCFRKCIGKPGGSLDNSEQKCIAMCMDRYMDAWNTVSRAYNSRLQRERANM
inactive: IRAK-1-4 Inhibitor I -0.031 | ibrutinib 0.012 | [1] 0.01 | ralimetinib -0.008 | [2] -0.145 | [3] 0.048 | [4] -0.085 | pinometostat -0.092 | [5] 0.018 | [6] 0.092 | [7] 0.086 | [8] -0.048 | [9] 0.03 | [10] 0.143 | Nexturastat A -0.19 | vemurafenib 0.072 | [11] 0.015 | [12] 0.085 | givinostat 0.089 | barasertib -0.035

TFAM (UniProt Q00059)
Chain of UniProt Q00059 (Q00059 whole entry, looked up): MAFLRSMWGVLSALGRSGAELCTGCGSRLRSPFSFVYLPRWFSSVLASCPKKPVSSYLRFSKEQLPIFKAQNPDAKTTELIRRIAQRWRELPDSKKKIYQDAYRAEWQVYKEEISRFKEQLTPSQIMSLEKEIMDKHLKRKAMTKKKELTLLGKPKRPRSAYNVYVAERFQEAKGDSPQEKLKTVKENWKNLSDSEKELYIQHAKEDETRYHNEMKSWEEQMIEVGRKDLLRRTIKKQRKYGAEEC
active: [6] -0.414
inactive: IRAK-1-4 Inhibitor I -0.047 | ibrutinib 0.03 | [1] 0.07 | ralimetinib 0.044 | [2] 0.043 | [3] 0.007 | [4] 0.056 | pinometostat 0.05 | [5] 0.002 | [7] 0.039 | [8] -0.004 | [9] -0.036 | [10] -0.036 | Nexturastat A 0.079 | vemurafenib -0.05 | [11] -0.043 | [12] -0.033 | givinostat -0.055 | barasertib -0.023

SMARCA5 (UniProt O60264)
Chain of UniProt O60264 (O60264 whole entry, looked up): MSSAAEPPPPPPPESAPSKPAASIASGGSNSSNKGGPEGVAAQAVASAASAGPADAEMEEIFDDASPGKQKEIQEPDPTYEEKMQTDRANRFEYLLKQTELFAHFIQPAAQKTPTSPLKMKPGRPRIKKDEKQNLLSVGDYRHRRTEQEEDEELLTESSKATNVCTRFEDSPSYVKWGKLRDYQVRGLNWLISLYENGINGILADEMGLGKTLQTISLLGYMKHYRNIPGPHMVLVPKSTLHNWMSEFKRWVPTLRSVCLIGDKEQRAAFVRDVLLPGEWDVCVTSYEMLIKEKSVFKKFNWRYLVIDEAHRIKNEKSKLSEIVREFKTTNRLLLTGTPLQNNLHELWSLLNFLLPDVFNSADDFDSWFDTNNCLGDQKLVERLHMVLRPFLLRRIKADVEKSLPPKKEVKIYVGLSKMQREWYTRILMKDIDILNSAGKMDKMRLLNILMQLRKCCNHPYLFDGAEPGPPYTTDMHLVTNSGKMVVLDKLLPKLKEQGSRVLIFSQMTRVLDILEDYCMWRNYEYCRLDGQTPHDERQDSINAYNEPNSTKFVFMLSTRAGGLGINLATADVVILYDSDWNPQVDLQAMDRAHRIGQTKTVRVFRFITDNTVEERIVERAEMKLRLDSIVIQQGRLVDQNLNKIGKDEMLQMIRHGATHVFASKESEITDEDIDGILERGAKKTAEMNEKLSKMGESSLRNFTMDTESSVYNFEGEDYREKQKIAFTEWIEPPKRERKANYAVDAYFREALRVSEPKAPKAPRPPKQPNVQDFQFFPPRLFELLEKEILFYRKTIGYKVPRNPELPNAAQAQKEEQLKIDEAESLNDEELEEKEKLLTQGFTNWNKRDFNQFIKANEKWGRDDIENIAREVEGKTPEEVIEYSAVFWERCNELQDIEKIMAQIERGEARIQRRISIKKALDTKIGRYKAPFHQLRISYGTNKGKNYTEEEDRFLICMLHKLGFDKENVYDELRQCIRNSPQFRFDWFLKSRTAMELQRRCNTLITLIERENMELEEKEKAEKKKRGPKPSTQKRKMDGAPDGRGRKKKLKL
inactive: IRAK-1-4 Inhibitor I -0.108 | ibrutinib -0.135 | [1] 0.103 | ralimetinib 0.033 | [2] -0.113 | [3] -0.025 | [4] 0.084 | pinometostat 0.068 | [5] -0.135 | [7] 0.042 | [8] -0.041 | [9] 0.038 | [10] 0.014 | Nexturastat A 0.107 | vemurafenib 0.085 | [11] 0.129 | [12] 0.032 | givinostat 0.149 | barasertib 0.109
active: [6] -0.97

TBC1D15 isoform 3 (UniProt Q8TC07)
Chain of UniProt Q8TC07 (Q8TC07 whole entry, looked up): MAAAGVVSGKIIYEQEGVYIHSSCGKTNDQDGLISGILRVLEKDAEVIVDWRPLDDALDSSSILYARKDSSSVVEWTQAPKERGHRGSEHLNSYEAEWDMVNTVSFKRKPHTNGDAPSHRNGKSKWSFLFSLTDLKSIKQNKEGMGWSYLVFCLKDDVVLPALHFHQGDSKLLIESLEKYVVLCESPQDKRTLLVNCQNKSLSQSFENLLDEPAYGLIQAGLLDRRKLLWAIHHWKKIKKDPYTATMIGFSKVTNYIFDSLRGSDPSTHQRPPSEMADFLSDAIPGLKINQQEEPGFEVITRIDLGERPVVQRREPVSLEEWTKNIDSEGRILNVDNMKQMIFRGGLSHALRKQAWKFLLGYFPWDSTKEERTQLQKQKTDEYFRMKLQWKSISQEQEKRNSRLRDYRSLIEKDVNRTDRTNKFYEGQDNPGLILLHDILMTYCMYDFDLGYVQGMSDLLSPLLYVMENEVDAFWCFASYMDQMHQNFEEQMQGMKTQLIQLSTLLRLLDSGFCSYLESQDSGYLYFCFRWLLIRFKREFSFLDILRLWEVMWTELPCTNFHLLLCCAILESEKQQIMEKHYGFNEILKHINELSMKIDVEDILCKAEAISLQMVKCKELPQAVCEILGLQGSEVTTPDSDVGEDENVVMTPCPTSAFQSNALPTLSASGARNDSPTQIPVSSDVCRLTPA
active: [3] -0.326
inactive: IRAK-1-4 Inhibitor I 0.235 | ibrutinib -0.021 | [1] 0.009 | ralimetinib 0.041 | [2] -0.082 | [4] 0.012 | pinometostat 0.056 | [5] 0 | [6] -0.01 | [7] 0.076 | [8] -0.028 | [9] -0.003 | [10] -0.019 | Nexturastat A 0.002 | vemurafenib 0.049 | [11] 0.12 | [12] -0.015 | givinostat 0.046 | barasertib 0.068

SNRNP40 (UniProt Q96DI7)
Chain of UniProt Q96DI7 (Q96DI7 whole entry, looked up): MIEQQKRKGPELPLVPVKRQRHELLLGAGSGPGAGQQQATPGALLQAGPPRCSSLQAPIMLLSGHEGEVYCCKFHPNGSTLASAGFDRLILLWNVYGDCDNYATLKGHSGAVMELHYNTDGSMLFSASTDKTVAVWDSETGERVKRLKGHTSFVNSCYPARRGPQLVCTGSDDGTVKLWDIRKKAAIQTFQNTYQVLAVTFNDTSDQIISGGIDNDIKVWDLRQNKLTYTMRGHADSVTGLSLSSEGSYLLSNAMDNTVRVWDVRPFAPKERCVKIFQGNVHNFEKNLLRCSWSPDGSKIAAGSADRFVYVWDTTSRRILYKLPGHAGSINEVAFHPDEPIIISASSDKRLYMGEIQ
active: [6] 1.03
inactive: IRAK-1-4 Inhibitor I -0.016 | ibrutinib 0.045 | [1] 0.068 | ralimetinib -0.026 | [2] 0.086 | [3] 0.177 | [4] 0.038 | pinometostat -0.019 | [5] -0.1 | [7] 0.01 | [8] 0.001 | [9] -0.06 | [10] -0.023 | Nexturastat A 0 | vemurafenib -0.027 | [11] -0.046 | [12] -0.037 | givinostat -0.035 | barasertib -0.04

SPINDOC (UniProt Q9BUA3)
inactive: IRAK-1-4 Inhibitor I 0.029 | ibrutinib 0.089 | [1] 0.017 | ralimetinib 0.084 | [2] -0.01 | [3] 0.103 | [4] 0 | pinometostat 0.075 | [5] 0.093 | [6] -0.24 | [7] 0.157 | [8] 0.037 | [9] -0.074 | [10] -0.139 | Nexturastat A -0.014 | vemurafenib 0.113 | [11] 0.11 | [12] -0.013 | givinostat -0.127 | barasertib 0.129

SMC5 (UniProt Q8IY18)
inactive: IRAK-1-4 Inhibitor I 0.041 | ibrutinib 0.062 | [1] -0.045 | ralimetinib 0.046 | [2] 0.029 | [3] 0.161 | [4] 0.036 | pinometostat 0.008 | [5] -0.031 | [7] -0.038 | [8] -0.067 | [9] -0.017 | [10] -0.032 | Nexturastat A -0.014 | vemurafenib 0.043 | [11] -0.033 | [12] -0.02 | givinostat -0.033 | barasertib -0.048
active: [6] -0.332

SNX5 (UniProt Q9Y5X3)
inactive: IRAK-1-4 Inhibitor I 0.042 | ibrutinib 0.019 | [1] -0.167 | ralimetinib -0.038 | [3] -0.224 | [4] 0.005 | pinometostat 0.027 | [5] 0.018 | [6] -0.026 | [7] 0.001 | [8] 0.015 | [9] 0.009 | [10] 0.039 | Nexturastat A -0.074 | vemurafenib 0.009 | [11] 0.035 | [12] -0.031 | givinostat 0.013 | barasertib 0.04
active: [2] -0.304

SLC30A7 (UniProt Q8NEW0)
Chain of UniProt Q8NEW0 (Q8NEW0 whole entry, looked up): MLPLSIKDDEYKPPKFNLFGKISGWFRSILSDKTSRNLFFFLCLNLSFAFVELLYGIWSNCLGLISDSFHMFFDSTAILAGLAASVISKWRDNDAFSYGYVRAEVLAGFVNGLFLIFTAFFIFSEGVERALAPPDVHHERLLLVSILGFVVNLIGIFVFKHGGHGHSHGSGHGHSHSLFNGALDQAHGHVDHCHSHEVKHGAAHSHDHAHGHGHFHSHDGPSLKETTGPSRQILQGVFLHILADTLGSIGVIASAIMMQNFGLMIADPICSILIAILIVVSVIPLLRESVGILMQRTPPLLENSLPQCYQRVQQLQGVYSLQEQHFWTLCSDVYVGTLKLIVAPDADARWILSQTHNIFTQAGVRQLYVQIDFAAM
inactive: IRAK-1-4 Inhibitor I 0.035 | ibrutinib 0.063 | [1] 0.032 | ralimetinib -0.098 | [2] -0.075 | [3] -0.186 | [4] 0.011 | pinometostat -0.007 | [5] -0.058 | [6] 0.06 | [7] -0.03 | [8] 0.003 | [9] 0.03 | [10] -0.072 | Nexturastat A -0.108 | vemurafenib 0.072 | [11] -0.019 | [12] -0.148 | givinostat 0.081 | barasertib 0.032

SURF2 (UniProt Q15527)
active: [6] -0.238
inactive: IRAK-1-4 Inhibitor I 0.071 | ibrutinib 0.004 | [1] -0.043 | ralimetinib -0.117 | [2] -0.014 | [3] 0.131 | [4] 0.022 | pinometostat 0.01 | [5] -0.036 | [7] 0.022 | [8] -0.007 | [9] 0.035 | [10] -0.027 | Nexturastat A 0.033 | vemurafenib -0.037 | [11] -0.002 | [12] -0.029 | givinostat 0.013 | barasertib 0.035

TAOK1 (UniProt Q7L7X3)
inactive: IRAK-1-4 Inhibitor I 0.011 | ibrutinib -0.057 | ralimetinib 0.062 | [2] 0.009 | [3] -0.031 | [4] 0.018 | pinometostat -0.052 | [5] 0.011 | [6] 0.05 | [7] -0.009 | [8] 0.007 | [9] -0.005 | [10] -0.013 | Nexturastat A 0.065 | vemurafenib 0.023 | [11] 0.011 | [12] -0.048 | givinostat 0.001 | barasertib 0.009
active: [1] -0.827

TCOF1 isoform 4 (UniProt Q13428)
inactive: IRAK-1-4 Inhibitor I -0.009 | ibrutinib -0.034 | [1] -0.13 | ralimetinib 0.028 | [2] 0.023 | [3] -0.042 | [4] -0.083 | pinometostat 0.024 | [5] 0.015 | [7] -0.03 | [8] 0.015 | [9] -0.028 | [10] -0.019 | Nexturastat A -0.001 | vemurafenib -0.029 | [11] -0.012 | [12] -0.004 | givinostat 0.056 | barasertib 0.006
active: [6] -0.664

SPART (UniProt Q8N0X7)
Chain of UniProt Q8N0X7 (Q8N0X7 whole entry, looked up): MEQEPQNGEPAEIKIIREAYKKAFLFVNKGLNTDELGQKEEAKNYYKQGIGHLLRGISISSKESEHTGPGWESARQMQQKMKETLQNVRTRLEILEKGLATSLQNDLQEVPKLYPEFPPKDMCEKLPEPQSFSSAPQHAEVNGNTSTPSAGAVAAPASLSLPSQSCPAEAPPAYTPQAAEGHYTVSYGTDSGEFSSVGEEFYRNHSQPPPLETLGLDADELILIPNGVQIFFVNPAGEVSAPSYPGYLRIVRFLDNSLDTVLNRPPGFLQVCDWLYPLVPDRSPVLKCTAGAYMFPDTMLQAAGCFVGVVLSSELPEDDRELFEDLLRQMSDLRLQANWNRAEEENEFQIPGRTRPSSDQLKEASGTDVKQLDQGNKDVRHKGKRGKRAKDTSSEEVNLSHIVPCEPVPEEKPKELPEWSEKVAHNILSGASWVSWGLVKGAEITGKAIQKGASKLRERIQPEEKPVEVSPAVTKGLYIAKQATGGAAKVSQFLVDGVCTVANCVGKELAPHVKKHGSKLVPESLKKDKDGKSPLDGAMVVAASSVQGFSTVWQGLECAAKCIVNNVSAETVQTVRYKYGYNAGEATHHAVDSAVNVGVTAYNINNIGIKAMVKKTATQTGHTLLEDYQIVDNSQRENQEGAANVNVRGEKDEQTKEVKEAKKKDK
inactive: IRAK-1-4 Inhibitor I 0.008 | ibrutinib -0.033 | [1] -0.084 | ralimetinib 0.02 | [2] -0.058 | [3] -0.056 | [4] -0.011 | pinometostat 0.034 | [5] -0.04 | [6] 0.128 | [7] 0.007 | [8] -0.027 | [9] 0.055 | [10] -0.014 | Nexturastat A 0.005 | vemurafenib -0.046 | [11] 0.088 | [12] -0.025 | givinostat 0.001 | barasertib 0.037

STIM1 (UniProt Q13586)
Chain of UniProt Q13586 (Q13586 whole entry, looked up): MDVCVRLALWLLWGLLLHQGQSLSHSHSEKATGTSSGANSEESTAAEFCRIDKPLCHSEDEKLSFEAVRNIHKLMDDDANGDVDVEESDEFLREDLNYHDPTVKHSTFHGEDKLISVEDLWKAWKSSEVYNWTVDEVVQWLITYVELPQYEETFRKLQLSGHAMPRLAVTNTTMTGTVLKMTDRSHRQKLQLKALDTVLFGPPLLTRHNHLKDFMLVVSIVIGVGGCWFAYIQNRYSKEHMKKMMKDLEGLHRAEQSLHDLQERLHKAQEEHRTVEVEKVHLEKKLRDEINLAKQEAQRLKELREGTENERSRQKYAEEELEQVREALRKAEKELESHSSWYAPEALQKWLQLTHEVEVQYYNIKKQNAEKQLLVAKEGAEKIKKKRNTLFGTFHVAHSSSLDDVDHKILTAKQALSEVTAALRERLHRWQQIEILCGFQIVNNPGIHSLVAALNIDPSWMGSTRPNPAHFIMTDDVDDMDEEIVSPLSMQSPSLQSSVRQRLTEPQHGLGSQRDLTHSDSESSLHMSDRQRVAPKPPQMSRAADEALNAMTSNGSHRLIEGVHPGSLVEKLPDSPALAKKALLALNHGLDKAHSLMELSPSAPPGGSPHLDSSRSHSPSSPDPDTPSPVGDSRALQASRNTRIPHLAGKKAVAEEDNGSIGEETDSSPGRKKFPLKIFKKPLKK
active: [3] -0.33
inactive: IRAK-1-4 Inhibitor I 0.006 | ibrutinib 0.007 | [1] -0.06 | ralimetinib -0.036 | [2] -0.067 | [4] 0.034 | pinometostat -0.011 | [5] 0.006 | [6] 0.067 | [7] 0.014 | [8] 0.003 | [9] 0.028 | [10] 0.045 | Nexturastat A -0.066 | vemurafenib -0.006 | [11] 0.034 | [12] -0.015 | givinostat 0.009 | barasertib 0.008
